From PubChem BioAssay AID1851 (National Center for Advancing Translational Sciences (NCATS), 2009) come the findings set out here.

About 5,700 (36%) of roughly 16,000 compounds were called active. About 24% were inconclusive and are not listed. The call rests on the fitted dose curve; in most records, active means well fitted curve in the direction sought with a large enough effect; inconclusive means small, poorly fitted or top-dose-only effect, or effect the other way; inactive means no such curve, though single readings can be large or run the other way. The list shows a part of the results.
On the % scale 0 is the no-effect control and ±100 the full control effect.

Sequence of Cytochrome P450 1A2 (Homo sapiens) (P05177 whole entry, looked up): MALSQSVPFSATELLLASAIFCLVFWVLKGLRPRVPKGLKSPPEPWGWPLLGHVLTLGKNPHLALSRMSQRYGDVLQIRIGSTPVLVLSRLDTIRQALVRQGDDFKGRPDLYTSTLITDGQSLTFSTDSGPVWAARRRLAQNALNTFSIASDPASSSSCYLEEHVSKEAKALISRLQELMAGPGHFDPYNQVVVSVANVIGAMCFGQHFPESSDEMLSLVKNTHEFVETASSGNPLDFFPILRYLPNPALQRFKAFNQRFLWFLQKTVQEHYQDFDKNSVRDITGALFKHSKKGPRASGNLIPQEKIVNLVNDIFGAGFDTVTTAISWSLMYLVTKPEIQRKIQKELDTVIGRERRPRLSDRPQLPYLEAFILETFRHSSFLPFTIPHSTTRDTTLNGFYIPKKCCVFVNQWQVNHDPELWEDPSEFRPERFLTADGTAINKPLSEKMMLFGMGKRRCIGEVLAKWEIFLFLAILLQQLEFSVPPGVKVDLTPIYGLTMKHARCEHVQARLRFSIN

This experiment concerns the target Cytochrome P450 1A2 (Homo sapiens) (UniProt P05177). Nature of the experiment: Cytochrome panel assay with activity outcomes. Conditions: recombinant CYP, pro-luciferin dealkylation, luminescence, p450-cyp1a2; series mostly up to 57.1 µM.
With `CN1CCC(N(C)C(=O)CCc2nc3ccccc3c(=O)[nH]2)CC1`, the AC50 entry was “inactive”.
For `COc1ccc(S(=O)(=O)NCCC(=O)NCc2ccc(F)cc2)cc1`, the AC50 result was “inactive”.
On the same count and under the same terms, the result for `O=c1cnc2cnc(Nc3ccccc3)nc2n1CCc1ccccc1` reads 3.16 µM (active); that for `CN1CCN(c2ccc([N+](=O)[O-])cc2C(=O)N2CCOCC2)CC1`, “inactive”; that for `O=C(/C=C/c1ccc2c(c1)OCO2)NCCSCc1cccc(Cl)c1`, 4.47 µM (active).
As to `CN(C)S(=O)(=O)c1ccc(NC(=O)COC(=O)c2ccccn2)cc1`, the AC50 entry is “inactive”.
For the molecule `N=C(N)CCNC(=O)[C@@H]1CCC(N)=N1`, the activity, negative = inhibition was -3.4% [at 2.29 µM] (inactive).
As for `COc1cccc([C@@H]2Oc3ccc(OC)cc3/C(=N/OC[C@@H](C)[C@H](OCc3ccccc3)C(C)C)[C@@H]2O)c1`, the activity, negative = inhibition was -6.71% [at 11.4 µM] (inactive).
For `CN(C)Cc1cc(O)c(O)c(CN(C)C)c1`, the activity, negative = inhibition is -8.6% [at 11.4 µM] (inactive).
In the case of `COc1ccc(C(=O)N2CCC3(CCN(C(=O)Nc4cccc(F)c4)CC3)CC2)cc1`, the AC50 result was “inactive”.
For `COCC(=O)N1CCC2(CC1)CN(C(=O)Nc1ccccc1)C2`, the AC50 is 12.6 µM (active).
On the same count and under the same terms, the result for `CC1CCN(c2cc(N3CCC(C)CC3)c([N+](=O)[O-])cc2/C=C(\C#N)c2nn(-c3ccccc3)c(N)c2C#N)CC1` reads “inactive”; that for `COc1ccc(Oc2ncc3nc(-c4cn(C)c5ccccc45)c(=O)n(C4CC4)c3n2)cc1`, 12.6 µM (active).
The same measure, in the same setting: under `Clc1cccc(Cl)c1NC1=NCCN1` stands “inactive”; under `COc1ccc(/C=C(/C#N)C(=O)NC2CCCCC2)cc1Br`, “inactive”.
On the same count and under the same terms, the result for `O=C(NCC1CCCO1)C(c1cccnc1)N(C(=O)Cc1cccs1)c1ccccc1` (stereo not given) reads 12.6 µM (active); that for `COc1ccc(C(=O)Nc2ccc(Cl)cn2)cc1Cl`, 0.631 µM (active).
On to `COc1cccc(/C=N/NC(=O)c2cc(-c3cccn3C)n[nH]2)c1`, for which the AC50 was 6.31 µM (active).
Consider `N/C(=N\OC(=O)Cc1ccc(-c2ccccc2)cc1)c1cccc([N+](=O)[O-])c1`, for which the AC50 was 14.1 µM (active).
On the same count and under the same terms, the result for `Cc1cc(=O)[nH]c(SCC(=O)Nc2nc3c(s2)CCCC3)n1` reads 12.6 µM (active).
Still for that read-out and setting: the result for `O=C(NC1CCCc2ccccc21)C1CCN(S(=O)(=O)N2CCCCCC2)CC1` (stereo not given) reads “inactive”.
`N#Cc1ccc(C2=NC(C(F)(F)F)(C(F)(F)F)c3c(n(Cc4ccco4)c(=O)[nH]c3=O)N2)cc1`: the AC50 entry is “inactive”.
As for `CCO[C@H](c1cc(OC)cc([N+](=O)[O-])c1OC)[C@H](C)/C=C\CC(=O)OC`, the activity, negative = inhibition is 1.93% [at 11.4 µM] (inactive).
Take `CN(C)Cc1ccccc1-c1cc(NCc2ccccc2)ncn1`: the AC50 result is “inactive”.
Consider `Cc1cccc(NC(=O)Cn2c(=O)n3nc(CCn4nc(C)cc4C)nc3c3ccccc32)c1`, for which the AC50 result was “inactive”.
On the same count and under the same terms, the result for `COc1cc2cc3c4cc(OC)c(OC)cc4cc[n+]3c(C)c2cc1OC` reads “inactive”; that for `O=C(NCCc1ccc(Cl)cc1)Nc1cccc(Cl)c1`, 4.47 µM (active); that for `Cc1cc(C(C)(C)C)c(O)c(C)c1CC1=NCCN1`, “inactive”.
On the same count and under the same terms, the result for `CN(C)c1ccc(-c2nccc(Nc3ccc(F)cc3)n2)cc1` reads 0.501 µM (active); that for `NCCNS(=O)(=O)c1cccc2cnccc12`, “inactive”; that for `C[n+]1ccc(/C=C/c2ccc(Br)cc2)cc1`, “inactive”.
Still for that read-out and setting: under `c1ccc(Nc2ncnc3ccc(-c4ccc5c(c4)OCO5)cc23)cc1` stands 0.251 µM (active); under `COc1ccc2cc(C(=O)CCC(=O)O)ccc2c1`, 0.794 µM (active); under `CCN1C(=O)C2(SC(NC(C)=O)=NN2C(C)=O)c2cc(C)ccc21` (stereo not given), “inactive”.
As to `COc1ncc2nc(C)c(=O)n(-c3ccccc3)c2n1`, the AC50 is 5.01 µM (active).
Regarding `N#Cc1cccc(-c2ccc3ncnc(NCc4cccs4)c3c2)c1`, the AC50 was 0.1 µM (active).
As for `C/C(CCN1CCc2nc(-c3ccccc3)c(-c3ccccc3)cc2C1)=N\O[C@@H](C)CN1CCCCc2nc(C)c(C)cc21`, the activity, negative = inhibition was -10.7% [at 11.4 µM] (inactive).
As for `COc1ccc(C[C@@H]2C(=O)N[C@H](C)C(=O)N(C)[C@@H]3Cc4ccc(cc4)Oc4cc(ccc4O)C[C@H](C(=O)N[C@@H](C)C(=O)N[C@H](C)C(=O)N2C)N(C)C3=O)cc1`, the activity, negative = inhibition was -16.4% [at 11.4 µM] (inactive).
For the molecule `CCC(C)NC(=O)C1c2cc(OC)c(OC)cc2C(=O)N(C)C1c1cccs1` (stereo not given), the AC50 entry is “inactive”.
Same read-out and setting: the result for `CCCC(=O)Nc1c(C)n[nH]c1C` reads “inactive”.
Still for that read-out and setting: under `O=C(N/N=C/C1C(c2ccccc2)C1(Cl)Cl)c1cccc(Br)c1` (stereo not given) stands 2 µM (active).
Take `O=C(O)Cc1cccnc1`: the activity, negative = inhibition was -13.8% [at 11.4 µM] (inactive).
With `Cc1cnc(CNc2ccnc(-c3ccccc3C(F)(F)F)n2)cn1`, the AC50 is 15.8 µM (active).
Regarding `Cn1cc(-c2nc3cncnc3n(-c3ccccc3)c2=O)c2ccccc21`, the AC50 is 1.58 µM (active).
Still for that read-out and setting: the result for `O=S(=O)(c1ccccc1)N1CCC2(CC1)CN(C(c1ccccc1)c1ccccc1)C2` reads “inactive”; that for `CCCCc1cc(=O)oc2cc(OCC(=O)N(CC)CC)ccc12`, 12.6 µM (active).
In the case of `CCOC(=S)SCC(=O)O`, the activity, negative = inhibition was -12.2% [at 11.4 µM] (inactive).
For `N#Cc1cccc(-c2nc(NCc3cccnc3)c3ccccc3n2)c1`, the AC50 was 0.251 µM (active).
In the case of `Cn1sc(NC(=O)c2ccccc2)nc1=O`, the AC50 entry is “inactive”.
Same read-out and setting: the result for `O=C(COc1ccc(Cl)cc1)Nc1ccc(N2CCN(C(=O)c3ccco3)CC2)cc1` reads “inactive”; that for `C=CCCC(=O)Nc1nc(C)c(-c2csc(Nc3ccc(Cl)cc3)n2)s1`, 5.01 µM (active).
The same measure, in the same setting: under `CC(=O)Nc1nnc(S(N)(=O)=O)s1` stands “inactive”; under `O=C(N1CCOCC1)N1CCN(c2ccccc2)CC1`, “inactive”.
Still for that read-out and setting: under `O=C(/C=C/c1ccc(Cl)cc1)NCCSc1ccccc1` stands 1.58 µM (active); under `O=C(N/N=C/c1c[nH]c2ccccc12)c1ccn(Cc2ccc(Cl)cc2Cl)n1`, 0.708 µM (active).
`CCN1CCN(C(=O)N[C@H](C(=O)N[C@@H]2C(=O)N3C(C(=O)O)=C(CSc4nnnn4C)CS[C@@H]23)c2ccc(O)cc2)C(=O)C1=O`: the AC50 result was “inactive”.
Still for that read-out and setting: under `CCNc1ncc2nc(-c3cccs3)c(=O)n(Cc3cccs3)c2n1` stands 1.26 µM (active); under `COc1ccc(NC(=O)CC2C(=O)N(c3cccc(OC)c3)C(=O)N2C2CCCCC2)cc1` (stereo not given), “inactive”.
On to `CCn1ccc(C(=O)Oc2ccc(Cl)cc2)n1`, for which the AC50 was 14.1 µM (active).
`C#CCCCO/N=C1/C[C@@H](O)[C@@H](O)[C@@H]2[C@@H]3C(=O)N(C[C@@H]4CCCO4)C(=O)[C@H]3CC[C@@H]12`: the activity, negative = inhibition is 1.69% [at 11.4 µM] (inactive).
